Laboratory results taken from PubChem BioAssay (NCATS).
A number with no mark means an inactive call. Inconclusive results are not listed. Calls of active or inactive are those of the source. Unless noted, calls follow the shape of the dose curve; as a rule, active = well fitted curve in either direction with a large enough effect (not every such curve was filed as active); inconclusive = small, poorly fitted or top-dose-only effect, or another doubt; inactive = flat fitted curve, though single readings scatter.

Legend:
[1] = AP1 Signaling Pathway (AID 357); conditions: ME-180 AP-1-bla reporter, EGF-induced, beta-lactamase ratio, 5 h; at 17.2 µM (top of the series) unless noted;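 also: ME-180 reporter cells stimulated with EGF at its EC50 level; % is scaled to controls: 0 for no effect and ±100 for the full control effect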
Method in brief: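 AP-1-bla ME-180 cells, Opti-MEM + 0.5% dialyzed FBS, plated overnight 37 °C. Cpd titration + EC50 EGF, 5 h 37 °C. CCF4 2.5 h RT; ex 405, em 460/530 ratio → %activity, AC50.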

[2] = NFAT Signaling Pathway (AID 444); conditions: Jurkat NFAT-bla M1, carbachol, beta-lactamase ratio, 5 h; at 17.2 µM (top of the series) unless noted;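 also: carbachol stimulus at about its EC50 of 1 µM final; % is scaled to controls: 0 for no effect and ±100 for the full control effect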
Method in brief: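 Jurkat cells with NFAT-driven β-lactamase reporter and co-expressed M1 receptor, stimulated with carbachol (final 1 uM, ~EC50), compound titration, 5 h at 37 °C. CCF4 loaded 1 h at RT; 460/530 nm ratio gave %activity and AC50.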

[3] = Stat Signaling Pathway (AID 446); conditions: ME-180 (cervical carcinoma) SIE beta-lactamase reporter, IL-6 stimulated, 5 h; at 17.2 µM (top of the series) unless noted;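 also: ME-180 cervical cancer cells given 40 pM IL-6 alongside compound; SIE-controlled beta-lactamase reporter measured as 460/530 nm FRET emission ratio; % is scaled to controls: 0 for no effect and ±100 for the full control effect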
Method in brief: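 Normalization used AC90 stimulation (300 pM IL-6) and AC90 inhibition (125 nM pan-JAK inhibitor at 40 pM IL-6). The underlying signal is SIE-driven beta-lactamase in ME-180 cells after 5 h IL-6 exposure with compound.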

[4] = biological target: Glucocorticoid receptor (Homo sapiens) (UniProt P04150); experiment: GR-GFP Redistribution (AID 450;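 active = compounds whose dose series gives a full or clear partial fitted curve of increased nuclear translocation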; also: potency is read from the fitted curve at half-maximal effect)
Glucocorticoid receptor (Homo sapiens), sequence (P04150 whole entry, looked up): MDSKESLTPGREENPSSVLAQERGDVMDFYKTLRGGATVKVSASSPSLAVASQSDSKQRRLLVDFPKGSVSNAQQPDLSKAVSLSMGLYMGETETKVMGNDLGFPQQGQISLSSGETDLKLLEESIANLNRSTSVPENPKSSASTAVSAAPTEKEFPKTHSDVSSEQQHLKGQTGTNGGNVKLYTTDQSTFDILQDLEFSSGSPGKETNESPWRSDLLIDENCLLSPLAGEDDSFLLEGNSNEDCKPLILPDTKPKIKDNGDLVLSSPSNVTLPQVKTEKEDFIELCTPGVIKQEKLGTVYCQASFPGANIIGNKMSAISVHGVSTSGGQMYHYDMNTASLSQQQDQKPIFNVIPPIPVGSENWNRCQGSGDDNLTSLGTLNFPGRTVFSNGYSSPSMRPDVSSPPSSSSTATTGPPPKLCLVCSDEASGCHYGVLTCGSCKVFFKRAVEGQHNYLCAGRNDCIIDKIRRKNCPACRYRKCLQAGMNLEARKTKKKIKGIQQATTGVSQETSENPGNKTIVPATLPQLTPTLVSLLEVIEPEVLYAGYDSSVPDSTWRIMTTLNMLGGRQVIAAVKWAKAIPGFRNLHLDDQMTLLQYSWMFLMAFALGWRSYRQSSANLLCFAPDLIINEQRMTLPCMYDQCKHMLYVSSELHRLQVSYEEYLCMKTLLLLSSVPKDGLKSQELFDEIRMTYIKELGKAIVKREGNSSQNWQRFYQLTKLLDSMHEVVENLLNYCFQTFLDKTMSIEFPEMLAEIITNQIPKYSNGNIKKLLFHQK

Row | Structure (SMILES) | activity change, negative = inhibition [1] [%] | activity change, negative = inhibition [2] | activity, negative = inhibition [3] [%] | Potency [4] [µM]
1 | CSc1nc2sc3c(c2c2nnnn12)CCC3 | -5.46 | -14.8% | 9.44 | > 20.6
2 | O=C1C=C(NCCNc2c(F)c(F)c(CO)c(F)c2F)CCC1 | -0.699 | -5.54% | 2.13 | > 20.6
3 | CCOc1ccc(C2/C(=C(/O)c3ccc(F)cc3)C(=O)C(=O)N2CCCN(C)C)cc1 (stereo not drawn) | 10.1 | 5.42% | 6.85 | > 20.6
4 | O=C1C2ON(c3ccccc3)C(c3cccnc3)C2C(=O)N1c1ccccc1 (stereo not drawn) | -5.35 | -5.72% | 1.24 | > 20.6
5 | COc1ccc(C2Nc3ccccc3C(=O)N2Cc2ccco2)cc1CN1C(=O)c2ccccc2C1=O (stereo not drawn) | -19.7 | -14.1% | -19.4 | > 20.6
6 | CSc1nc(Oc2ccc(=O)[nH]n2)nc(N(C)C)n1 | 0.488 | -5.44% | 3.84 | > 20.6
7 | CCc1nc(NCCN2CCOCC2)c(C#N)c2c1CCCC2 | -11.1 | -20.4% | 6.43 | > 20.6
8 | COCCn1c(SCc2c(F)cccc2Cl)nc2c1c(=O)[nH]c(=O)n2C | -17.8 | -0.711% | -1.06 | > 20.6
9 | CCOc1ccc2nc(NC(NC(=O)CC)(C(=O)OC)C(F)(F)F)sc2c1 (stereo not drawn) | -9.26 | 8.42% | -8.24 | > 20.6
10 | Cc1cc(C)c(C#N)c(OCC(=O)c2ccccc2)n1 | -15.4 | -4.3% | -6.66 | > 20.6
11 | CN(C)CCOC(=O)Cc1ccc(Cl)cc1 | 12 | -7.05% | -4.76 | > 20.6
12 | CCOC(=O)c1c(C(F)(F)C(F)(F)C(F)(F)C(F)(F)F)n[nH]c1C | 4.08 | -9.51% | -8.59 | > 20.6
13 | COc1cc(C)nc(N(C)S(=O)(=O)c2ccccc2Cl)n1 | -3.56 | -19.3% | 1.54 | > 20.6
14 | CCOc1ccc2c(c1)n([O-])c1c([n+]2=O)CCCC1 | 9.01 | -13% | 1.7 | > 20.6
15 | CC(C)c1nc2n[nH]c(N)c2c2c1CCCC2 | -8.5 | 6.42% | -2.14 | > 20.6
16 | CC(=O)C1=C(O)C(=O)N(Cc2cccnc2)C1c1ccccc1Cl (stereo not drawn) | 3.06 | 3.26% | 1.82 | > 20.6
17 | CC1(C)Cc2c(c(-c3ccccc3)nc3[nH][nH]c(=O)c23)CO1 | -1.59 | -1.86% | 12.3 | > 20.6
18 | Cc1cc2c(c(=O)o1)C(CC(C)C)C(C#N)=C(N)O2 (stereo not drawn) | 14.1 | 4.64% | 1.38 | > 20.6
19 | CCCCn1c(-c2ccc(Cl)cc2)nc2c(=O)n(C)c(=O)[nH]c21 | 22.6 | -14.1% | 27.6 | > 20.6
20 | CCCCc1cc(=O)oc2c(CN3CCCC3)c(O)ccc12 | 9.79 | 2.24% | 3.31 | > 20.6
21 | CCOC(=O)CSc1nc(N(C)C)nc(N(C)C#N)n1 | 4.52 | -3.44% | -0.469 | > 20.6
22 | CN(C)CC(O)COc1ccc(-c2ccc(C#N)cc2)cc1 (stereo not drawn) | 1.87 | 11.2% | 2.27 | > 20.6
23 | Nc1ccc2ncccc2c1N | 5.69 | -85.4% (active) | -11.2 | > 20.6
24 | COc1ccc(CCNC2CC(C)N(C)CC2C)cc1OC (stereo not drawn) | 2.19 | -14.9% | 4.89 | > 20.6

Row | Structure (SMILES) | activity change, negative = inhibition [1] [%] | activity change, negative = inhibition [2] | activity, negative = inhibition [3] [%] | Potency [4] [µM]
25 | Cc1cc(=O)oc(C)c1C(=O)NC12CC3CC(CC(C3)C1)C2 | -5.66 | 1.02% | 1.82 | > 20.6
26 | O=c1[nH]c2cnccc2n1-c1ccccc1 | -12.9 | -4.82% | 1.57 | > 20.6
27 | COc1ccccc1C1/C(=C(/O)c2ccc(C)cc2)C(=O)C(=O)N1Cc1ccco1 (stereo not drawn) | 12.8 | 15.4% | -15.4 | > 20.6
28 | CCOC(=O)C(C)Oc1nc(Oc2ccccc2)nc(N(C)C)n1 (stereo not drawn) | -9.94 | 11% | 2.57 | > 20.6
29 | CCCCCOc1ccccc1C(=O)NCCCC(=O)O | 2.16 | -1.98% | 1.72 | > 20.6
30 | CC(C)Nc1nc(NC(C)C)nc(N(C)n2cnnc2)n1 | 9.58 | -6.19% | 4.66 | > 20.6
31 | COc1ccc(OC)c(NC(=O)CSc2nnc(-c3ccco3)n2-c2ccc(C(=O)O)cc2)c1 | -4.17 | 15.9% | -4.38 | > 20.6
32 | COc1ccc(OC(=O)c2cc3ccccc3o2)cc1 | 1.41 | -19.7% | 10.1 | > 20.6
33 | CC(C)(C)c1ccc(O)c(N)c1 | 3.38 | -5.9% | 8.3 | > 20.6
34 | C=CCNc1nc(C)nc(OC)n1 | 8.25 | 13.9% | 4.41 | > 20.6
35 | Cc1c(C)n(C(=O)CSc2nccn2C)c2ccccc12 | 14.1 | -0.559% | 0.828 | > 20.6
36 | COC(=O)CSc1nc(C)c(Oc2ccccc2)c(=O)[nH]1 | 22.2 | 15.3% | 7.32 | > 20.6
37 | CCN1C(=O)CC(N2CCN(c3ccc(OC)cc3)CC2)C1=O (stereo not drawn) | 7.27 | 1.19% | 1.34 | > 20.6
38 | O=C(OCCN1CCOCC1)c1ccc2c(c1)OCCO2 | -10 | 19.9% | 6.54 | > 20.6
39 | COC(=O)c1ccc(Nc2cc(C)nc(-c3ccccc3O)n2)cc1 | 15.3 | -10.8% | -5.42 | > 20.6
40 | CCOC(=O)CSc1nc(-c2ccc3c(c2)OCO3)ccc1C#N | 7.89 | 18.5% | 4.79 | > 20.6
41 | Cc1cc(C)n(Cc2cc(C)c(Cn3nc(C)cc3C)cc2C)n1 | 14.4 | -3.13% | -5.55 | > 20.6
42 | Cc1noc(NS(=O)(=O)c2ccc(NC(=O)COc3ccccc3)cc2)c1C | 2.17 | 1.26% | -0.515 | > 20.6
43 | O=S(=O)(c1ccccc1)N(CC(O)CN1CCCCC1)c1ccccc1 (stereo not drawn) | -4.48 | -23% | 3.01 | > 20.6
44 | S=c1nc(-c2ccccc2)[nH]n1-c1ccccc1 | 21.6 | 5.29% | -1.15 | > 20.6
45 | Cc1nnc(SCC(=O)N2CCOCC2)c2ccccc12 | -1.59 | 3.16% | 2.48 | > 20.6
46 | CSc1sc(C(=O)O)c2c1C(=O)CCC2 | 12.2 | -0.427% | 3.35 | > 20.6
47 | CN(C)CCCN1C(=O)C(O)=C(C(=O)c2cc3ccccc3o2)C1c1ccccc1 (stereo not drawn) | 8.55 | -4.4% | 1.48 | > 20.6
